# Laboratory results as given in PubChem BioAssay.
# Active and inactive are the calls of the source. Unless noted, no rule for the calls is given here.
# Legend:
# [1] = tested on: XIP peptide (Xip251-270) binding; assay: XIP fragment 251-270 binding compounds – biochemical, small-molecule microarray, fluorescence 635/667 nm, 0.1 µg/mL protein, primary screen (AID 1182); settings: fluorescent protein binding, 635 nm, higher = more signal, called active from +8 up or from −8 down
# XIP peptide (Xip251-270) = assay: compounds binding XIP fragment 251-270 – biochemical, small-molecule microarray, fluorescence 635/667 nm, 0.5 µg/mL protein, primary screen (AID 1183); settings: fluorescence 635 nm, higher = more signal
# [2] = blood-stage malaria parasite viability loss – strain 3D7, DAPI fluorescence, 100 nL, primary screen (AID 1184);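 also: parasites grown inside human red blood cells in medium with human serum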; settings: P. falciparum 3D7 growth, 3 d, higher = more signal
# [3] = target: Homeobox protein Hox-A13 (Mus musculus) (UniProt Q62424); assay: disruptors of Hoxa13 oligonucleotide interaction – biochemical, fluorescence polarization, labeled oligonucleotide, primary screen (AID 1185); settings: Hoxa13:DNA binding, 15 min, higher = more signal, called active from +8 up or from −8 down
# Chain of Homeobox protein Hox-A13 (Mus musculus) (Q62424 whole entry, looked up): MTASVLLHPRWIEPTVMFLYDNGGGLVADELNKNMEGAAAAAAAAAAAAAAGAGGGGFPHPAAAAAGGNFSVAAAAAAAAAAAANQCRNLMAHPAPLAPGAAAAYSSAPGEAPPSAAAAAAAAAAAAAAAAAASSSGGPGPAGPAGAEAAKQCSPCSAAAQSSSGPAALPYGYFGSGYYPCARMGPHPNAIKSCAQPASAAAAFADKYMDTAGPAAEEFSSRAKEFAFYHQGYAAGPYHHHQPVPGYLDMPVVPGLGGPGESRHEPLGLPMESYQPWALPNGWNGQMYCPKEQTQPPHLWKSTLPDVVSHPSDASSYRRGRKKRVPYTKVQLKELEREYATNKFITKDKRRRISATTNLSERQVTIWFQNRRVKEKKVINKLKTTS
# [4] = blockers of DNA damage checkpoint Chk1 activation – imaging, HeLa, hydroxyurea, phospho-Chk1 antibody, percent positive cells, primary screen (AID 1186); settings: hydroxyurea-induced phospho-Chk1 immunofluorescence imaging, higher = more signal
# [5] = blockers of DNA damage checkpoint Chk1 activation – imaging, HeLa, hydroxyurea, phospho-Chk1 nuclear intensity, primary screen (AID 1187); settings: hydroxyurea-induced phospho-Chk1 immunofluorescence imaging, higher = more signal
SMILES,composite z-score [1],composite z-score (XIP peptide (Xip251-270)),z-score [2],z-score [3],z-score [4],z-score [5]
COC(=O)[C@]1(Cc2ccccc2N=[N+]=[N-])N=C(c2ccc(OCCCO)cc2)O[C@@H]1c1ccccc1N=[N+]=[N-],0.404 (inactive),0.614,-2.09,-2.31 (inactive),-0.53 (inactive),-0.923 (inactive)
O=c1oc(-c2ccccc2)nc2cc(Br)ccc12,-0.208 (inactive),-0.0114,1.64,4.46 (inactive),0.208 (inactive),0.0639 (inactive)
CC(C)N1CC=CC23O[C@@H]4C=CCOC(=O)[C@@H]4[C@H]2C(=O)N(CCO)[C@@H]3C1=O (some centres undefined),-0.145 (inactive),-0.014,0.74,-2.98 (inactive),-0.514 (inactive),-0.419 (inactive)
C=C(C(=O)CC[C@H](OC(C)=O)c1ccc(OCCO)cc1)C(C)C,0.0512 (inactive),0.601,-2.57,-3.14 (inactive),0.772 (inactive),-0.0365 (inactive)
CC(C)C(=C=CC[C@@H](O)c1ccccc1OCCO)C[C@@H](O)c1ccccn1,2.26 (inactive),0.499,-1.35,-4.89 (inactive),0.0231 (inactive),0.215 (inactive)
COc1cc(CO)ccc1OC(C)=O,-0.152 (inactive),0.383,0.186,0.472 (inactive),-0.111 (inactive),0.0389 (inactive)
COc1ccc([Si](C)(C)[C@@H]2[C@@H](CC(=O)N3CCC[C@H]3CO)O[C@]3(C(=O)N(C)c4c(Br)cc(C)cc43)[C@H]2C)cc1,0.0849 (inactive),0.507,-0.949,-6.11 (inactive),-0.477 (inactive),-0.466 (inactive)
COc1ccc(CCNC(=O)[C@@]2(c3ccc([N+](=O)[O-])cc3)CC(=O)N(CC34CC5CC(CC(C5)C3)C4)[C@@H]2c2ccc(CO)cc2)cc1,0.349 (inactive),0.735,-1.79,-2.31 (inactive),-0.42 (inactive),-0.458 (inactive)
O=C(CS)NCCCCCCNC(=O)[C@H]1C[C@H]2C(=O)NCC(=O)N2[C@H]1c1ccc(O)cc1,0.545 (inactive),0.832,0.509,-2.43 (inactive),0.419 (inactive),0.37 (inactive)
[N-]=[N+]=NCc1ccccc1[C@@H]1OC(c2ccc(OCCCO)cc2)=N[C@]1(Cc1ccccc1N=[N+]=[N-])C(=O)NCc1ccccc1,0.304 (inactive),0.442,-2.29,1.76 (inactive),-0.76 (inactive),-0.767 (inactive)
N#Cc1ccc(NN2C(C(O)C3CCCCC3)C=CC3C(=O)N(c4ccccc4)C(=O)C32)cc1 (centres undefined),0.769 (inactive),0.694,0.898,-2.14 (inactive),-0.14 (inactive),-0.0947 (inactive)
[N-]=[N+]=NCc1ccccc1C[C@]1(C(=O)O)N=C(c2ccc(OCCCO)cc2)O[C@H]1c1ccccc1CN=[N+]=[N-],0.218 (inactive),0.746,-0.507,-4.69 (inactive),-0.0136 (inactive),0.306 (inactive)
CCOC(=O)C1=CCC(C(C)(C)C)N(S(=O)(=O)c2ccc(C)cc2)C1 (centres undefined),0.548 (inactive),0.806,-0.797,-4.56 (inactive),-1.42 (inactive),-1.98 (inactive)
CC(C)(C)N1CC=CC23O[C@@H]4C=CCOC(=O)[C@@H]4[C@H]2C(=O)N(CCCCCO)[C@@H]3C1=O (some centres undefined),0.295 (inactive),-1.13,-0.366,-4.43 (inactive),0.241 (inactive),-0.459 (inactive)
